What was measured:
Test in all cases: PBM binding z-score (relative to random genomic background probes); higher = stronger binding; sequences stand for … in GC…GCGATTGACAGCGTAGAATGAAGG
[1] = test system: FXR:RXRa (NR concentration 270 nM, RXRa partner concentration 90 nM)
Summary of the method: (§1)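 Custom Agilent 4×180K protein-binding microarrays carried double-stranded probes, each with a 34-nt variable region. These regions held direct-repeat seeds, single-nucleotide variants, half-site ablations and random human genomic background sequences. Ligand-free nuclear receptor dimers were incubated on the arrays for 1 h, antibodies against each partner (one per run) detected binding, and scanned fluorescence was regression-normalized. Binding z-scores take the random background probes as reference.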

[2] = test system: LXRa:RXRa (NR concentration 270 nM, RXRa partner concentration 90 nM)
Summary of the method: as §1

[3] = test system: LXRa homodimer (NR concentration 270 nM)
Summary of the method: as §1

[4] = test system: LXRb:RXRa (NR concentration 270 nM, RXRa partner concentration 90 nM)
Summary of the method: as §1

[5] = test system: LXRb homodimer (NR concentration 270 nM)
Summary of the method: as §1

[6] = test system: PPARa:RXRa (NR concentration 270 nM, RXRa partner concentration 90 nM)
Summary of the method: as §1

[7] = test system: PPARg:RXRa (NR concentration 180 nM, RXRa partner concentration 90 nM)
Summary of the method: as §1

[8] = test system: PPARg:RXRa 270nM:90nM, anti-RXR (NR concentration 270 nM, RXRa partner concentration 90 nM)
Summary of the method: as §1

[9] = test system: PPARg:RXRa 30nM:10nM, anti-RXR (NR concentration 30 nM, RXRa partner concentration 10 nM)
Summary of the method: as §1

[10] = test system: PPARg:RXRa 90nM:30nM, anti-RXR (NR concentration 90 nM, RXRa partner concentration 30 nM)
Summary of the method: as §1

Row | Sequence | PBM binding z-score [1] | PBM binding z-score [2] | PBM binding z-score [3] | PBM binding z-score [4] | PBM binding z-score [5] | PBM binding z-score [6] | PBM binding z-score [7] | PBM binding z-score [8] | PBM binding z-score [9] | PBM binding z-score [10]
1 | AGTCAAAGTTCAGAACGAGGTAACGTAAAGCACG | 4.06 | 3.73 | 1.34 | 1.78 | 0.533 | 3.26 | 4.48 | 4.72 | 1.77 | 4.12
2 | TCTATTAGTTGATTAGGGCAACCAAAACAGCGGA | 0.762 | 0.673 | 0.188 | 0.699 | 0.773 | 1.06 | 0.435 | 2.01 | 3.9 | 2.83
3 | ATGGAAAGGTCGAGGTGAGTATAGAGAAAGGGAA | 4.15 | 3.47 | 0.547 | 2.81 | 0.956 | 4.69 | 3.21 | 4.02 | 1.44 | 2.83
4 | AGTCAAAGCTCATCTAGGTAACGTAAGATATGCT | -0.387 | -0.578 | -0.275 | -0.318 | -0.689 | 0.0609 | 0.604 | 0.302 | -0.0105 | 0.0855
5 | TCTTGTAGCTCAATAGAGGTTAAGAAAGTGCGCT | 0.285 | 3.13 | 0.267 | 1.49 | -0.618 | 1.52 | -0.424 | 0.893 | 1.96 | 1.41
6 | CGTCCAAGGTCAGAGAGGTAAGTGAATGCCGAGT | 4.98 | 3.18 | 0.174 | 2.39 | -0.0952 | 3.93 | 2.19 | 2.66 | 0.414 | 1.42
7 | TCGAGTAGGTTACCAATGGGGCATTGAGCTTTCT | 0.162 | 1.38 | -0.99 | 0.479 | -1.11 | 0.992 | 0.256 | 1.26 | 1.03 | 1.16
8 | AATACAGGGTCACTAGGCCAGACTAGGTACGAAT | 6.12 | 5.24 | 0.88 | 3.8 | 0.693 | 5.84 | 7.65 | 6.41 | 3.21 | 5.35
9 | GCAGACACGTGAAACGCAGGTAACTCAGGGTGGC | -0.868 | -0.737 | -0.81 | -0.691 | -1.29 | -0.718 | 0.584 | -0.446 | -0.559 | -0.87
10 | TGTCAAAGTTCAAAGGTAACGTAGGTATCCACAC | 6.64 | 6.44 | 4.15 | 4.46 | 1.58 | 5.79 | 8.31 | 7.65 | 4.86 | 7.25
11 | TAGCCTAGGTCATTGGGCCGGTATAGTACGCATC | 4.26 | 2.99 | 0.765 | 2.23 | 0.429 | 3.43 | 2.46 | 2.72 | 0.313 | 1.53
12 | ATACCAAGGTAATCGTGAGGTCGTTGATACTAAC | 1.31 | 1.48 | 0.673 | 1.29 | 0.295 | 1.38 | 0.484 | 0.308 | -0.0613 | 0.22
13 | TAGCCTAGGTCATGAGGGCCAGTATAGTGTCGGC | 3.91 | 3.07 | 0.189 | 1.73 | -0.262 | 3.69 | 2.94 | 2.69 | 0.483 | 1.94
14 | TGTATTAGTTGATTAGGGCAACCGAAACAGCGGA | 0.242 | 0.0777 | 0.397 | 0.234 | 1.3 | 0.484 | 0.304 | 0.782 | 0.748 | 0.794
15 | AGAACGAGGGCACGCTGAGTTGTTAGCAGAGTAG | 0.878 | 0.882 | -0.742 | 0.17 | -1.13 | 2.18 | 1.94 | 1.79 | 0.32 | 1.16
16 | CGAACTACGTCATTGACAGGACAGTGAATAGTAA | -0.386 | -0.38 | -0.195 | -0.327 | -0.182 | -0.47 | 0.307 | -0.251 | -0.294 | -0.164
17 | CATCCAAGGTCAAGGTCAGTGAAAGAGACTCGAA | 7.77 | 6.14 | 2.48 | 5.1 | 2.11 | 6.02 | 7.17 | 6.56 | 3.3 | 5.45
18 | ATATGTAGGGTACATCCGGGTCATTCAGGCTATG | 1.96 | 2.96 | 1.43 | 2.4 | 1.27 | 3.89 | 4.04 | 3.53 | 1.46 | 2.33
19 | TCTTGTAGATCAACAGGAGGTTAAGGAAGATCGA | 0.186 | 0.637 | -0.0408 | 0.484 | -0.341 | 1.24 | 0.0349 | 1.22 | 2.48 | 1.68
20 | AGTCAAAGTTCAGGACGAGGTAACGTCAAGCACG | 4.26 | 3.98 | 1.22 | 1.77 | -0.0254 | 3.5 | 4.43 | 4.98 | 1.87 | 4.04
21 | CAAACTAGGTCATGAAAGGTCAAAGTCGAATGAC | 7.56 | 8.15 | 8.41 | 7.23 | 2.86 | 6.78 | 9.71 | 8.12 | 6.46 | 8.38
22 | CCTTACGGGTCAAGTTTATAGCACGGGTGGTACG | 6.15 | 4.11 | 0.444 | 3.48 | 0.604 | 5.14 | 4.2 | 4.22 | 1.91 | 3.06
23 | GCGACTGGGGCAAAGCAGGTTACCATGAGGTTGG | 0.529 | 0.0146 | -0.506 | 0.0618 | -0.859 | 1.1 | 1.18 | 1.05 | -0.313 | 0.335
24 | TGAATGAGGTTATAAGATCAGGGCACGTTGCAAA | 1.49 | 1.49 | 0.117 | 1.32 | 0.0684 | 2.9 | 1.62 | 1.95 | 0.914 | 1.63

Source: the supplement of paper PMC6555819
